Experiment [1] is described as follows: NCI Yeast Anticancer Drug Screen. Data for the rad50 strain (AID 155).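 Further: 0% = growth of vehicle-only cultures of the same strain.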 To be noted: S. cerevisiae rad50 strain growth inhibition; at 50.0 µM; stronger effect = higher value. The essentials:
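Compounds were tested on a yeast strain with an engineered DNA damage repair alteration; the reported value is growth inhibition normalised to vehicle treatment.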

Experiment [2] is described as follows: NCI Yeast Anticancer Drug Screen. Data for the mec2-1 strain (AID 157). Particulars: S. cerevisiae mec2-1 strain, at 50.0 µM, stronger effect = higher value. The procedure, abridged: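 Test agents were screened against the mec2-1 yeast strain, with defined DNA repair or cell cycle alteration. Growth was scored as inhibition against vehicle-only controls.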
Experiment [3] is described as follows: NCI Yeast Anticancer Drug Screen. Data for the sgs1 mgt1 strain (AID 161).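 Further: 0% = growth of cultures given vehicle only.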 Particulars: S. cerevisiae sgs1 mgt1 strain, at 50.0 µM, stronger effect = higher value. The essentials: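 Genetically altered yeast, compound exposure, growth inhibition relative to vehicle.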
Experiment [4] is described as follows: NCI Yeast Anticancer Drug Screen. Data for the cln2 rad14 strain (AID 165).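 Further: 0% = growth equal to vehicle treated cultures.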 Particulars: S. cerevisiae cln2 rad14 strain, at 50.0 µM, stronger effect = higher value. The essentials: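 Growth of compound-exposed yeast (cln2 rad14 genotype) measured and expressed as inhibition relative to vehicle.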
A short description of experiment [5]: NCI Yeast Anticancer Drug Screen. Data for the bub3 strain (AID 167). To be noted: S. cerevisiae bub3 mutant strain, at 50.0 µM, stronger effect = higher value. The essentials:
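Growth of a checkpoint-deficient yeast mutant is measured after compound exposure. Values represent inhibition relative to vehicle.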

The nature of experiment [6]: NCI Yeast Anticancer Drug Screen. Data for the mlh1 rad18 strain (AID 175). To be noted: S. cerevisiae mlh1 rad18 strain growth inhibition; at 50.0 µM; stronger effect = higher value. The essentials:
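In this whole-cell yeast screen, a strain with altered DNA damage repair is challenged with compound, and its growth is measured against matched vehicle-treated controls.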

The values below come from PubChem BioAssay (NCI).

Molecules are shown by their SMILES. About 79,000 compounds went through this panel and 15% of them were active in at least one assay; those are over-represented in the sample as a whole. A number with no mark means an inactive call. Calls of active or inactive are those of the source. No stated cut-off is given here; in the data, active means growth inhibition above about 70%; inactive means the rest.

As for `c1ccc(Cc2ccc3ccccc3c2)cc1`, the growth inhibition was 35.3% in experiment [1]; 14.6% in experiment [2]; 11.8% in experiment [3]; -26.6% in experiment [4]; 12.2% in experiment [5]; 50.2% in experiment [6].

`Nc1nc(=O)n(CCCCCCc2ccccc2)cc1-c1ccc(Cl)c(Cl)c1`: the growth inhibition is -4.75% in experiment [1]; -8.95% in experiment [2]; 8% in experiment [3]; 83.7% (active) in experiment [4]; 3.65% in experiment [5]; 0.45% in experiment [6].

Consider `N#CC(C(=O)/C(=N\Nc1nc(=S)[nH]n1N)C(C#N)c1ccc(Cl)cc1)c1ccc(Cl)cc1` (stereo unspecified), for which the growth inhibition in experiment [1] was -13.3%; in experiment [2], -10%; in experiment [3], -28.6%; in experiment [4], 4.45%; in experiment [5], -4.4%; in experiment [6] it was -4.95%.

`CCOC(=O)C[n+]1ccc(C(=O)OCC)cc1`: the growth inhibition in experiment [1] is -7.1%; in experiment [2], -15.2%; in experiment [3], 0.05%; in experiment [4], 2.3%; in experiment [5], 11.1%; in experiment [6], 3.5%.

Consider `O=C(C[n+]1cccc(CO)c1)c1ccc(-c2ccc(C(=O)C[n+]3cccc(CO)c3)cc2)cc1`, for which the growth inhibition in experiment [1] was 22.8%; in experiment [2], 5.35%; in experiment [3] it was 31.7%; in experiment [4], -4.7%; in experiment [5], -1.7%; in experiment [6] it was 11.7%.

As for `O=C(Cc1ccccc1)NN1C(=O)C(Cl)C1c1ccccc1` (stereo unspecified), the growth inhibition is -10.3% in experiment [1]; 15.2% in experiment [2]; -12.5% in experiment [3]; 4.8% in experiment [4]; -5% in experiment [5]; -2.3% in experiment [6].

As to `COc1ccc(Br)cc1C=Nc1ccccc1`, the growth inhibition in experiment [1] is 14.9%; in experiment [2], 3.05%; in experiment [3], 19.2%; in experiment [4], -8.05%; in experiment [5], 9.05%; in experiment [6], 4.85%.

Turning to `COc1cc(OC)c2nc(C)c3c(c2c1)SCC3`, the growth inhibition in experiment [1] was -0.5%; in experiment [2], -23.1%; in experiment [3] it was 5.25%; in experiment [4], 7.4%; in experiment [5] it was 28.6%; in experiment [6], 20%.

Turning to `CN(Cc1cnc2nc(N)nc(N)c2n1)c1ccc(C(=O)NC(CCC(=O)OCc2cc3c(cc2Cl)OCO3)C(=O)OCc2cc3c(cc2Cl)OCO3)cc1` (stereo unspecified), the growth inhibition is 16.9% in experiment [1]; 58.3% in experiment [2]; 42% in experiment [3]; 44.6% in experiment [4]; -8.6% in experiment [5]; 46.2% in experiment [6].

As to `ClCCCCCCCCCCl`, the growth inhibition in experiment [1] was 28.6%; in experiment [2] it was -17.4%; in experiment [3] it was -12.7%; in experiment [4], -9%; in experiment [5], -13.2%; in experiment [6] it was 2.15%.

`CCC1CN2CCc3cc(OC)c(OC)cc3C2CC1O` (stereo unspecified): the growth inhibition is 1.3% in experiment [1]; 40.4% in experiment [2]; 20% in experiment [3]; -3.1% in experiment [4]; 44.4% in experiment [5]; 27.9% in experiment [6].

Take `O=C1CCC(C(=O)O)N1` (stereo unspecified): the growth inhibition in experiment [1] was -9.2%; in experiment [2] it was 4.7%; in experiment [3] it was -20.9%; in experiment [4], 1.15%; in experiment [5], 7.7%; in experiment [6], -7.8%.

Take `CC(=O)N(CN1C(=O)CCC1C(=O)O)c1ccccc1Cl` (stereo unspecified): the growth inhibition is 10.3% in experiment [1]; 14.4% in experiment [2]; -13.6% in experiment [3]; -4.35% in experiment [4]; -3.85% in experiment [5]; -40.5% in experiment [6].

Turning to `CCOP(=O)(OCC)OC1CC(n2cc(C)c(=O)n(C)c2=O)OC1CO[Si](C)(C)C(C)(C)C` (stereo unspecified), the growth inhibition was 19.1% in experiment [1]; 1.5% in experiment [2]; 25.9% in experiment [3]; 17.6% in experiment [4]; 20.9% in experiment [5]; -12.7% in experiment [6].

On to `O=C(Cc1ccccc1)Nc1ccccc1Cl`, for which the growth inhibition is -8.1% in experiment [1]; 0.35% in experiment [2]; 4.55% in experiment [3]; 21.2% in experiment [4]; 14.7% in experiment [5]; 1.95% in experiment [6].

Take `CCOc1ccc(N=Nc2c(C)nn(C(N)=S)c2OCC)cc1`: the growth inhibition in experiment [1] was -54.6%; in experiment [2], -21.6%; in experiment [3], 11.6%; in experiment [4] it was -38.5%; in experiment [5], -5.25%; in experiment [6] it was -7.35%.

Regarding `O=C1c2cc(Cl)ccc2-c2cc(Cl)c(Cl)cc21`, the growth inhibition in experiment [1] was -0.8%; in experiment [2], -2.05%; in experiment [3], 10.4%; in experiment [4] it was -29.9%; in experiment [5], -3.45%; in experiment [6], 26.6%.

For the compound `CC1=C(C(=O)NCc2ccccc2)C(c2ccco2)C(C(=O)NCc2ccccc2)=C(C)N1`, the growth inhibition in experiment [1] is -34.5%; in experiment [2], -20.4%; in experiment [3] it was -37.5%; in experiment [4], -13.3%; in experiment [5] it was -9.9%; in experiment [6] it was -21.8%.

In the case of `O=C1C=C(Nc2cccnc2)c2ccccc2C1=O`, the growth inhibition in experiment [1] is 9.5%; in experiment [2] it was -7.2%; in experiment [3] it was 0.4%; in experiment [4] it was 8.5%; in experiment [5] it was 19.6%; in experiment [6], 8.8%.

For the compound `CC(=O)Nc1nc2nccn2c(=O)[nH]1`, the growth inhibition in experiment [1] is -5.7%; in experiment [2], -3.1%; in experiment [3], -6.5%; in experiment [4] it was -28.3%; in experiment [5] it was -2.4%; in experiment [6], 2%.

For the compound `N#CC1CC12c1ccccc1C(=O)c1ccccc12` (stereo unspecified), the growth inhibition in experiment [1] was -1.9%; in experiment [2], 0.25%; in experiment [3] it was 0.8%; in experiment [4], -16.1%; in experiment [5] it was -21.4%; in experiment [6], -4.75%.
